Results published in PubChem BioAssay (EPA / NIEHS).
Inconclusive results are not listed. The source made the active and inactive calls. Rule for the calls: active = hit-call score of the fitted dose curve at least 0.9, where 1 is the maximum; inconclusive = response in the unintended direction; inactive = score below 0.9.

Columns and labels:
[1] = VALA_MIGHUV2_Bcatenin: VALA Sciences human Umbilical Vein Endothelial Cell Migration (MIGHUV) Assay, Nuclear Translocation of beta-Catenin after Recovery (AID 2284315)
How it was run: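 Nuclear beta-catenin imaged by immunofluorescence with Hoechst counterstain in fixed HUVEC, 24 h after scratch wounding and chemical addition. Six-point concentration-response in triplicate; activity scored as signal increase over 0.1% DMSO vehicle.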

[2] = CCTE_Mundy_HCI_iCellGluta_NOG_NeuriteLength: CCTE's Neurite Outgrowth Assay in iCellGluta cells for Neurite Length, Mundy Lab (AID 2284318)
How it was run: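 Automated high-content imaging of betaIII-tubulin (Alexa Fluor-488) and Hoechst-stained cells gave neurite length, normalized to the DMSO baseline.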

[3] = VALA_MIGHUV1_ScratchOnly_CellCount: Viability Assessment in the VALA Sciences human Umbilical Vein Endothelial Cell Migration (MIGHUV) Assay, Scratch Wound Inhibited Recovery (AID 2284327)
How it was run: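 Hoechst-stained nuclei in the scratch wound were counted by high-content imaging after a 24 h recovery period. Scratched HUVEC monolayers received 6-point concentration series, triplicate, in 0.1% DMSO, fit against DMSO.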

With `O=C1OC(c2ccc(O)cc2)(c2ccc(O)cc2)c2ccccc21` the outcome [1] was “inactive”.
For `Nc1nc(Cl)nc2c1ncn2[C@H]1C[C@H](O)[C@@H](CO)O1`, the outcome [1] was “inactive”.
In the case of `CC(=O)CC(c1ccccc1)c1c(O)c2ccccc2oc1=O` (stereo not given), the outcome [2] is reported as “inactive”.
With `OCC(O)CO` the outcome [2] was “inactive”.
With `COC(=O)[C@H]1[C@H]2C[C@@H]3c4[nH]c5cc(OC)ccc5c4CCN3C[C@H]2C[C@@H](OC(=O)c2cc(OC)c(OC)c(OC)c2)[C@@H]1OC` the outcome [3] was “inactive”.
